# Measurements reported in PubChem BioAssay AID1814 (Broad Institute, 2009).
# About 22,000 (7.3%) of roughly 300,000 compounds were called active. Roughly 2% stayed inconclusive and do not appear here. Shown is part of a subset that was picked to be rich in actives. Unmarked numbers belong to inactive results. Rule as the data show it: active = activity score below about -60%; inconclusive = mostly about -28% to -61%; inactive = positive scores.
# Experiment: Activators working through SNCA 5'UTR binding (MLPCN) (AID 1814)
# Settings: alpha-synuclein 5'UTR reporter, activators screen; active compounds read low; tested at 7.5 µM
row,Structure (SMILES),activity score
1,Cc1ccc(-n2c(C)cc(/C=C(\C#N)C(=O)NCC3CCCO3)c2C)cc1 (stereo unspecified),-133% (active)
2,CCN(CC)c1ccc(C(=O)OCC(=O)c2ccco2)cc1,-179% (active)
3,Cc1cccc(NC(=O)c2ccc([N+](=O)[O-])o2)c1,-159% (active)
4,N=c1c2c3c(sc2nc2n1CCCCC2)CCCC3,-89.5% (active)
5,CC(C)CC(=O)N/C(N)=N/c1nc2ccccc2s1,-93.4% (active)
6,CC(C)CNC(=S)NC(=O)c1ccc(Cl)cc1,-111% (active)
7,Cc1ccc(NC(=S)N2CCN(c3ncccn3)CC2)cc1C,-84.3% (active)
8,CCNC(=O)N1CCNC(=O)C1CC(=O)Nc1ccc(C(=O)OCC)cc1 (stereo unspecified),-69.7% (active)
9,Cn1c(SCc2nc3ccccc3s2)nnc1-c1ccc2c(c1)OCO2,-72.1% (active)
10,O=C(Nc1cccc([N+](=O)[O-])c1)N1CCc2ccccc2C1,-99.5% (active)
11,O=C(Nc1ccc(N2CCOCC2)cc1)c1ccc(-c2ccccc2[N+](=O)[O-])o1,-107% (active)
12,CN1CCN(C2Cc3ccc(Cl)cc3Sc3ccc(F)cc32)CC1 (stereo unspecified),104%
13,COc1ccc(CNc2ccc3c(c2)CCC3)cc1OC,-177% (active)
14,CC(=O)NNC(=O)c1csc(Cc2c(Cl)sc3ccc(Cl)cc23)n1,67.1%
15,O=C(Nc1cccnc1Cl)c1cc(-c2ccccc2O)on1,-179% (active)
16,O=C(NC(=S)NC1CCCCC1)c1ccc(Cl)cc1,-160% (active)
17,CSc1ccccc1-c1nnc(-c2ccc(Cl)cc2)o1,-146% (active)
18,CC(=C/c1ccccc1)/C=N/NC(=O)c1cc(C)oc1C,-125% (active)
19,Cc1oc2c(c1C(=O)N1CCOCC1)C(=O)c1ccccc1C2=O,101%
20,Cc1c(C(=O)NCC2CCCO2)sc2nc(-c3ccccc3)cn12 (stereo unspecified),-102% (active)
21,N#Cc1ccccc1NC(=O)c1ccc2c(c1)OCO2,-87.9% (active)
22,COc1cc(SC)ccc1C(=O)NCCOc1ccccc1Cl,-151% (active)
23,COc1ccc(C(=O)Nc2ccc(CN3CCOCC3)cc2)cc1,-86.6% (active)

row,Structure (SMILES),activity score
1,CCOC(=O)CSC1=C(C#N)C(c2sccc2C)CC(=O)N1 (stereo unspecified),75%
2,NC(=O)Cc1ccc2sc(-c3ccccc3)nc2c1,-98.2% (active)
3,COc1ccc(-c2nnc(SCc3cccnc3)o2)cc1,-128% (active)
4,O=C(CSc1nc2ccccc2o1)N/N=C/c1ccccc1C(=O)O,-97.9% (active)
5,Cc1ccc(-c2csc(-c3c[nH]c4ccccc34)n2)cc1,-164% (active)
6,O=C(Nc1ccc(Cl)c(Cl)c1)N1CC=C(c2ccccc2)CC1,-65.8% (active)
7,COc1ccc(-c2onc3ccc(C(C)=O)cc23)cc1,-120% (active)
8,Cc1cccc(N2Cc3ccccc3C2=NC(=O)c2ccc(Cl)nc2)c1,-115% (active)
9,CSc1ccccc1NC(=O)c1cc(C2CC2)on1,-116% (active)
10,CC(C)C(=O)Nc1ccc2c(c1)oc1ccccc12,-225% (active)
11,Cc1c(C)c2cc3c4c(oc3c(C)c2oc1=O)CCCC4,-61.9% (active)
12,COc1ccccc1-c1cnn2c(N3CCOCC3)cc(C)nc12,-164% (active)
13,O=C(Nc1ccon1)c1sc2ccccc2c1Cl,-179% (active)
14,C=CCNC(=O)/C=C/c1ccc(C(C)C)cc1,-129% (active)
15,O=C(Nc1cccc(O)c1)c1ccc(C(=O)c2ccccc2)o1,-120% (active)
16,CCC(NC(=O)c1cc(COc2ccc(F)c(F)c2)on1)c1ccncc1 (stereo unspecified),-78.1% (active)
17,CC(=O)Nc1ccc(Nc2c([N+](=O)[O-])cc(S(C)(=O)=O)cc2[N+](=O)[O-])cc1,-75.2% (active)
18,O=C(Nc1ccc(Br)cn1)c1ccc([N+](=O)[O-])cc1Cl,-92.4% (active)
19,O=c1[nH]c(/C=C/c2cccc(Br)c2)nc2ccccc12,-125% (active)
20,CCn1c(/C=C/c2ccc([N+](=O)[O-])o2)nc2ccccc2c1=O,-353% (active)
21,Oc1ccc(Br)cc1/C=N/Nc1ccccn1,66.4%
22,Nc1cc(N)nc(SCc2cccc(F)c2)n1,-147% (active)
23,Cc1ccnc2nc(C(=O)Nc3nnc(-c4ccccc4)o3)nn12,-72% (active)

row,Structure (SMILES),activity score
1,Cc1ccccc1Nc1nc(-c2cccnc2)cs1,-179% (active)
2,Cc1cccc(NC(=O)c2ccc3ccccc3n2)n1,-103% (active)
3,Cc1cccc(NC(=O)COc2ccccc2C)n1,-109% (active)
4,Cc1ccoc1C(=O)Nc1cccc(Oc2ccccc2)c1,-137% (active)
5,Cc1ccc(OC(=O)c2c(C)nn(-c3ccccc3)c2C)cc1,-131% (active)
6,N#Cc1nc(Cc2ccccc2)oc1NCCc1ccccc1,-147% (active)
7,CCN(CC)C(=O)CSc1ncnc2c1cnn2-c1ccccc1,-129% (active)
8,CC(C)(C)c1ccc(Oc2ccc(N)cc2)cc1,112%
9,CN(c1ccc2nc3ccccc3c(=O)n2n1)C1CCCCC1,119%
10,O=C(Nc1ccccc1)Nc1nc2ccccc2s1,-64.8% (active)
11,Cc1nc(-c2ccccc2)sc1C(=O)/C=C/N(C)C,-76.2% (active)
12,O=C(Nc1ccc(C2CC2(Cl)Cl)cc1)c1cccc([N+](=O)[O-])c1 (stereo unspecified),-92.3% (active)
13,COc1ccc(C(=O)Nc2sc(C)c(C)c2CN2CCOCC2)cc1,-83.7% (active)
14,NC(=O)c1ccccc1N=Cc1ccc2ccccc2c1,-211% (active)
15,CCCc1cc(=O)[nH]c(SCC(=O)c2c(N)n(CC(C)C)c(=O)n(C)c2=O)n1,88.3%
16,CC(=O)c1sc(NC(=O)c2ccc(C)cc2)nc1C,-112% (active)
17,COc1ccc2nc(Nc3nc4cc5c(cc4s3)OCCO5)sc2c1,-103% (active)
18,O=C(Nc1ccccc1Cl)c1ccc2nsnc2c1,-133% (active)
19,COC(=O)c1ccc(CSc2nncn2C)cc1,-112% (active)
20,Cc1ccc(OCCCC(=O)N2CCOCC2)c(C)c1,-75.1% (active)
21,CN(C)CCNC(=O)c1[nH]nc2c1CCc1ccccc1-2,-73.6% (active)
22,CC(C)(C)C1CCc2c(sc3nc(SCC(N)=O)nc(N)c23)C1 (stereo unspecified),-196% (active)
23,O=C(NC1CCCCC1)c1ccc(-c2ccc(Cl)cc2)o1,-150% (active)

row,Structure (SMILES),activity score
1,OC(c1nnc(-c2ccccc2)o1)c1cccs1 (stereo unspecified),-90.8% (active)
2,O=C(/C(=C/c1cccc(Cl)c1)c1nc2ccccc2[nH]1)c1ccccc1,-338% (active)
3,Cc1ccc(C(=O)Nc2nnc(-c3cccs3)s2)cc1C,-218% (active)
4,Cc1ccc(-c2csc(-c3cc(C)on3)n2)cc1,-149% (active)
5,Cc1[nH]c(=O)c(C(=O)/C=C/c2ccccc2)c2c1CCCC2,-146% (active)
6,CNS(=O)(=O)c1ccc(NC(=O)Nc2ccc3c(c2)OCO3)cc1,-63.6% (active)
7,O=C(Cc1cccc2ccccc12)NNC(=O)Nc1ccc(Cl)cc1,-112% (active)
8,Cc1c(Cl)cccc1NC(=O)Nc1ccc(C(=O)N2CCCC2)cc1,-77.6% (active)
9,Cc1cc(C(=O)N/N=C\C(Br)=C\c2ccccc2)c(C)o1,-124% (active)
10,CCS(=O)(=O)C1=NSC2=NC(=O)/C(=C\c3cc(C)n(-c4cccc(OC)c4)c3C)C(=N)N21,-130% (active)
11,Cc1ccc(NN=C2C(=O)OC(C)(C)OC2=O)c(C)c1,-140% (active)
12,CCCCNc1ccc(C(=O)Nc2cccc(C)n2)cc1[N+](=O)[O-],-102% (active)
13,CC[C@]1(O)CC2CN(CCc3c([nH]c4ccccc34)[C@@](C(=O)OC)(c3cc4c(cc3OC)N(C=O)[C@H]3[C@@](O)(C(=O)OC)[C@H](OC(C)=O)[C@]5(CC)C=CCN6CC[C@]43[C@@H]65)C2)C1 (stereo partly specified),102%
14,Cc1ccc(-n2nc(C)c(/C=N/NC(=O)c3cccs3)c2Cl)cc1,-87.3% (active)
15,Cc1ccc2nc(-c3ccc(SCC(=O)Nc4cc(C)on4)nc3)[nH]c2c1,-160% (active)
16,COC(=O)c1c(C)[nH]c(C(=O)/C=C/c2ccc(Cl)cc2)c1C,-131% (active)
17,C=CCN(C(=O)Nc1ccc2c(c1)nc(C)n2C)c1ccccc1,-71.4% (active)
18,Cc1c(NC(=O)c2coc(=O)c(Br)c2)c(=O)n(-c2ccccc2)n1C,-75.7% (active)
19,COc1ccc(-n2nnnc2-c2nc3ccccc3s2)cc1,-77.3% (active)
20,CCN(CC)S(=O)(=O)c1ccc(-c2cn3ccc(C)cc3n2)cc1,-169% (active)
21,O=C(N/N=C/C=C/c1ccco1)c1cccs1,-86.4% (active)
22,CCOC(=O)c1ccc(NC(=O)Cc2cccs2)cc1,-126% (active)
23,CN(C)c1ccc(/C=C/C(=O)c2ccc(O)cc2)cc1[N+](=O)[O-],-203% (active)

row,Structure (SMILES),activity score
1,CCOC(=O)c1c(NC(=O)c2ccc(Br)o2)sc2c1CCCC2,-64.9% (active)
2,Cc1csc(NC(=S)Nc2cccc(Cl)c2)n1,-193% (active)
3,Cc1ccc(/C=N/NC(=S)NC2CCCCC2)o1,-135% (active)
4,CC(C)c1ccc(/C=C2\NC(=O)NC2=O)cc1,-66.1% (active)
5,O=C(Nc1ccc2sc3ccccc3c(=O)c2c1)c1ccccc1Cl,-135% (active)
6,CC1CCCN(c2ccc(C(=O)NCCc3ccccc3)cn2)C1 (stereo unspecified),-104% (active)
7,COc1cccc(/C=C/C(=O)Nc2ccc3c(c2)OCCO3)c1,-94% (active)
8,CCCCCCOC(=O)NCC(O)c1ccccc1 (stereo unspecified),-126% (active)
9,O=C(/C=C/c1ccc(Cl)cc1Cl)NCc1ccco1,-119% (active)
10,CCCOc1ccccc1C1CC(=O)Nc2cc3c(cc21)OCO3 (stereo unspecified),111%
11,O=C(Nc1ccc(Cl)cc1)/C(=C1\CCCN1)[N+](=O)[O-],-97.2% (active)
12,Oc1ccccc1CNc1ncc(Br)cc1Br,-62.4% (active)
13,O=C(CSc1nnnn1C1CCCC1)N1CCCCC1,-88% (active)
14,Cc1ccc(NC(=O)Nc2cccc(C(F)(F)F)c2)nc1,-115% (active)
15,O=C(N/N=C/c1ccc([N+](=O)[O-])o1)c1cccc(S(=O)(=O)N2CCOCC2)c1,-81.1% (active)
16,CCCCc1ccc(NC(=S)N2CCCC(CO)C2)cc1 (stereo unspecified),-107% (active)
17,O=C(O)C1CCN(C(=O)OCc2ccccc2)CC1,-142% (active)
18,COC(=O)c1ccc(CNC(=O)c2ccc3oc(C(C)C)nc3c2)cc1,-95.9% (active)
19,CCN1C(=O)/C(=C2\SC(N3CCCCC3)=NC2=O)c2ccccc21,-151% (active)
